Data on one sequence can be found in paper PMC7862700, “An all-to-all approach to the identification of sequence-specific readers for epigenetic DNA modifications on cytosine”.

What all share (test): DAPPL (digital affinity profiling via proximity ligation, sequencing); 10 mM Tris-HCl pH 7.5, 50 mM NaCl, 1 mM DTT, 4% glycerol, room temperature, 30 min; GST-TFs on glutathione beads, 16-mer random dsDNA library, 0.1% formaldehyde crosslink after washing; high values mean tight binding
The target in experiment [1] is T1, FEV (Homo sapiens, UniProt Q99581 1-238).
T1 sequence: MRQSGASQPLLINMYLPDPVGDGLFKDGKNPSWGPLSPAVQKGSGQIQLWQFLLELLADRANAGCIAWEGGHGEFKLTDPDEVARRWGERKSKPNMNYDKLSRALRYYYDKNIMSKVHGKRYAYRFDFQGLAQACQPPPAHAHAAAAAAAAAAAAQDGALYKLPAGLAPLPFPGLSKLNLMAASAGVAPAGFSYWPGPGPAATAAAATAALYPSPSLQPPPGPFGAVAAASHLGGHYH
The settings on record: protein: recombinant; tags: N-terminal GST; dsDNA, one strand shown. In a few lines:
(§1)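 Each value of binding signal is a hexamer's read frequency for a factor divided by the same hexamer's frequency in the tag-only sample. Barcoded, bead-captured GST fusions of human transcription factors made in yeast were pooled with that sample and incubated with 200 nmole of a random double-stranded 16-mer DNA library in Tris/NaCl/DTT/glycerol buffer at room temperature for 30 min. Washing, 0.1% formaldehyde crosslinking, proximity ligation, PCR and Illumina NextSeq500 sequencing followed.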

Experiment [2] deals with ETV5 (Homo sapiens, UniProt P41161 1-510). The conditions noted are these: protein: recombinant; tags: N-terminal GST; dsDNA, one strand shown. The procedure, abridged:
as §1

The target in experiment [3] is HSF1 (Homo sapiens, UniProt Q00613 1-529). The settings on record: protein: recombinant; tags: N-terminal GST; chain copies: 3; dsDNA, one strand shown. In a few lines: as §1
In experiment [4] the target is T2, SPIC (Homo sapiens, UniProt Q8N5J4 1-248).
T2 sequence: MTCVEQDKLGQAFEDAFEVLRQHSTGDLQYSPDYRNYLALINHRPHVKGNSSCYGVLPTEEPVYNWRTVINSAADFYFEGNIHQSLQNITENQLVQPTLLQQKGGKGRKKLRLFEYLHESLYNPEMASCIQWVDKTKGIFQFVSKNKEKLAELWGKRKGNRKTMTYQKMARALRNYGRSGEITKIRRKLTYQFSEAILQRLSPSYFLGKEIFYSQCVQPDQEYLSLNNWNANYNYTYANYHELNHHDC
The settings on record: protein: recombinant; tags: N-terminal GST; dsDNA, one strand shown. In a few lines:
as §1

The target in experiment [5] is ELF4 (Homo sapiens, UniProt Q99607 1-663). The conditions noted are these: protein: recombinant; tags: N-terminal GST; dsDNA, one strand shown. In a few lines:
as §1

Experiment [6] deals with T3, ELK4 (Homo sapiens, UniProt P28324-2 1-405).
T3 sequence: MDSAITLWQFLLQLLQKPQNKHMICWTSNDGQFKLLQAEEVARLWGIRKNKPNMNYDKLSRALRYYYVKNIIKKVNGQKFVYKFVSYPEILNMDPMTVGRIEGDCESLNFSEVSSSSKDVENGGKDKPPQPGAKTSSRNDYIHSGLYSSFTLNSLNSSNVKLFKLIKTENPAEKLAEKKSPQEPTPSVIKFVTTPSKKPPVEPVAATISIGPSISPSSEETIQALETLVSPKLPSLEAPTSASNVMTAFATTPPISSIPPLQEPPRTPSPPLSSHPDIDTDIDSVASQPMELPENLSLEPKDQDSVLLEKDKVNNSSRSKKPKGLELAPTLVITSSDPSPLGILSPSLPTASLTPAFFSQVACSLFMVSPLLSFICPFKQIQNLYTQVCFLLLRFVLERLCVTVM
The settings on record: protein: recombinant; tags: N-terminal GST; dsDNA, one strand shown. The procedure, abridged:
as §1

Experiment [7] deals with T4, ETV2 (Homo sapiens, UniProt O00321 1-342).
T4 sequence: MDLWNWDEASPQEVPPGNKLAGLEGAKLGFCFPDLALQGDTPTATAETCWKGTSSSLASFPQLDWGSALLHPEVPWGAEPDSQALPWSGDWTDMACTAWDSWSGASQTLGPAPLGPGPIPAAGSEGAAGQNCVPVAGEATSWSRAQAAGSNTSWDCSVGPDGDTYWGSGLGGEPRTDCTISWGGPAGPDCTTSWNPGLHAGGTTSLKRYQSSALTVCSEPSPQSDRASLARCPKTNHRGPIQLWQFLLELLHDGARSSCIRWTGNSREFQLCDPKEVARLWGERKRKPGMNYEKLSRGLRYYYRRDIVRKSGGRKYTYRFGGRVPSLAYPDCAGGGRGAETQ
The settings on record: protein: recombinant; tags: N-terminal GST; dsDNA, one strand shown. The procedure, abridged: as §1

In experiment [8] the target is T5, ELF3 (Homo sapiens, UniProt P78545 1-371).
T5 sequence: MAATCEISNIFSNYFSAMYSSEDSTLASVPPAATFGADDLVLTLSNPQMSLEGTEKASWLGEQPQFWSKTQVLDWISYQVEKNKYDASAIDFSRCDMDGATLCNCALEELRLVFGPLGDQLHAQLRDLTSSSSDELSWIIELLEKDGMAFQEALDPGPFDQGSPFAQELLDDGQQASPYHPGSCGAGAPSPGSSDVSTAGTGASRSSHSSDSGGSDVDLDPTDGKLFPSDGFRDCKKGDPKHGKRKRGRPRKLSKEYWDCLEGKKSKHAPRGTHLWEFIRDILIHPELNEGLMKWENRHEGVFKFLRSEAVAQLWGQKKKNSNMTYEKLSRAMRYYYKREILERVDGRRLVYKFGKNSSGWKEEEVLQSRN
The settings on record: protein: recombinant; tags: N-terminal GST; dsDNA, one strand shown. In a few lines:
as §1

The target in experiment [9] is CRX (Homo sapiens, UniProt O43186 1-299). The settings on record: protein: recombinant; tags: N-terminal GST; dsDNA, one strand shown. The procedure, abridged:
as §1

The target in experiment [10] is ETV1 (Homo sapiens, UniProt P50549 1-477). The settings on record: protein: recombinant; tags: N-terminal GST; dsDNA, one strand shown. In a few lines:
as §1

The target of experiment [11] is T6, ERF (Homo sapiens, UniProt P50548 1-548).
T6 sequence: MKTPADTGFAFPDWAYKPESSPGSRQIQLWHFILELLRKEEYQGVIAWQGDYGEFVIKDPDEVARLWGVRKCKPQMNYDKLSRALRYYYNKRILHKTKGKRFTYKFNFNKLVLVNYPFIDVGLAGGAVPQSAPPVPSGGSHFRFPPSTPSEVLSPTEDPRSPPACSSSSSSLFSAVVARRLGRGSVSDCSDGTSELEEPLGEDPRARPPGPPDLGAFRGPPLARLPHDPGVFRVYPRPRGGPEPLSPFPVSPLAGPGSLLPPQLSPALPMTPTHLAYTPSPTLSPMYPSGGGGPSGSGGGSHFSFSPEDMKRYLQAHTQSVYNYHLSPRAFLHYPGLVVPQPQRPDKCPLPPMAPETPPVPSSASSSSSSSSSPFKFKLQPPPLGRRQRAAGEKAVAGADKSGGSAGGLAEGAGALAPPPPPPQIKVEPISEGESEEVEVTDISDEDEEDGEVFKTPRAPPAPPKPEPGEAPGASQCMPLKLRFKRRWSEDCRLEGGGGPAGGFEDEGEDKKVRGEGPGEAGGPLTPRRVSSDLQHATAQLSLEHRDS
The settings on record: protein: recombinant; tags: N-terminal GST; dsDNA, one strand shown. In a few lines: as §1

The target in experiment [12] is T7, ETV3L (Homo sapiens, UniProt Q6ZN32 1-361).
T7 sequence: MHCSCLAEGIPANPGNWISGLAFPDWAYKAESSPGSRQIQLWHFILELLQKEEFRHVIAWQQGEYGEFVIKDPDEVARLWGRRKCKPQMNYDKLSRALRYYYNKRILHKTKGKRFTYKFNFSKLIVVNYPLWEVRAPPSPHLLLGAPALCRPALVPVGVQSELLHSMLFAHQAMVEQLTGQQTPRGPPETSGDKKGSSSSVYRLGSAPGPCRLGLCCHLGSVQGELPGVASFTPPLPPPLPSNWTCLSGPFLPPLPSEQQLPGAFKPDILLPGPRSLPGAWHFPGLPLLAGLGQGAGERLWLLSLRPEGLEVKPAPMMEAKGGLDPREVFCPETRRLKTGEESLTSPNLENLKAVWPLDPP
The conditions noted are these: protein: recombinant; tags: N-terminal GST; dsDNA, one strand shown. In a few lines:
as §1

The target in experiment [13] is T8, ETS2 (Homo sapiens, UniProt P15036 1-469).
T8 sequence: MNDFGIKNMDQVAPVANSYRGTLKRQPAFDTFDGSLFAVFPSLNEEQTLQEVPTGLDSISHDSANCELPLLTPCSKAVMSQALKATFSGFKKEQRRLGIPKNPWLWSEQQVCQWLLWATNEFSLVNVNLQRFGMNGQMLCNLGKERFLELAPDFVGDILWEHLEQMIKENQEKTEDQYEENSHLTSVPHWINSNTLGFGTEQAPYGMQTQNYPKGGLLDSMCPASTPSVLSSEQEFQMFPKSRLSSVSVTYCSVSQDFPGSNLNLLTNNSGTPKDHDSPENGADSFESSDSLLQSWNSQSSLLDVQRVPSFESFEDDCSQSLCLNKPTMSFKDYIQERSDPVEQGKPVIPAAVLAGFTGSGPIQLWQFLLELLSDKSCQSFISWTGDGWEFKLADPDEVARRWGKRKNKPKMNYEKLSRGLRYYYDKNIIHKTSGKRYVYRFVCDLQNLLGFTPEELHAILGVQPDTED
The settings on record: protein: recombinant; tags: N-terminal GST; dsDNA, one strand shown. The procedure, abridged:
as §1

For experiment [14], the target named is T9, SPDEF (Homo sapiens, UniProt O95238 1-335).
T9 sequence: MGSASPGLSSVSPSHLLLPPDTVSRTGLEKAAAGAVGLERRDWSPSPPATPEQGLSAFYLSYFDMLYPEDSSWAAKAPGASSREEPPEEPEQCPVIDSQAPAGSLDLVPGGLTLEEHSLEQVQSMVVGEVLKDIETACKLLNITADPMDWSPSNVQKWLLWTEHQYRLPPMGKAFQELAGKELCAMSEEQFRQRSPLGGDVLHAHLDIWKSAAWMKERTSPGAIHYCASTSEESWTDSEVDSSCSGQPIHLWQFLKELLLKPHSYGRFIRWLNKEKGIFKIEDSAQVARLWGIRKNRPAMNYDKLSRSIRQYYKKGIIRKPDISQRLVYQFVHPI
The conditions noted are these: protein: recombinant; tags: N-terminal GST; dsDNA, one strand shown. In a few lines:
as §1

Experiment [15] concerns the target T10, ETV7 (Homo sapiens, UniProt Q9Y603 1-341).
T10 sequence: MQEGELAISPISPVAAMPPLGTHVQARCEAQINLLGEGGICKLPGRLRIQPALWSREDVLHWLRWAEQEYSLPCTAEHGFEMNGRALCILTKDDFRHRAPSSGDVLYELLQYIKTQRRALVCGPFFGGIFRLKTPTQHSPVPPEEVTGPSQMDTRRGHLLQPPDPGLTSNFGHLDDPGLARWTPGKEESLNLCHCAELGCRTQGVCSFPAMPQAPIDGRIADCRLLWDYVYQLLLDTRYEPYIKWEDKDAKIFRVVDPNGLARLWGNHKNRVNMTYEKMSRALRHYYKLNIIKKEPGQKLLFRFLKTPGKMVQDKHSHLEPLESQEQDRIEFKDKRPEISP
The conditions noted are these: protein: recombinant; tags: N-terminal GST; dsDNA, one strand shown. The procedure, abridged: as §1

For experiment [16], the target named is T11, ELF5 (Homo sapiens, UniProt Q9UKW6-2 1-255).
T11 sequence: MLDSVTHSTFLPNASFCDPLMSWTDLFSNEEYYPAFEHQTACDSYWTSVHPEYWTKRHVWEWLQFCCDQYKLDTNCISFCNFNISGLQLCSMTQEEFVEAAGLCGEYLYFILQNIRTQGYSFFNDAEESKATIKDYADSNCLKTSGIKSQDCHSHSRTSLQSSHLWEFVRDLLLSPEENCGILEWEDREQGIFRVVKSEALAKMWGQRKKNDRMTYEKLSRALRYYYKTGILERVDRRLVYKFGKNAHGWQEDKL
The settings on record: protein: recombinant; tags: N-terminal GST; dsDNA, one strand shown. In a few lines: as §1

For experiment [17], the target named is T12, ETV3 (Homo sapiens, UniProt P41162-2 1-143).
T12 sequence: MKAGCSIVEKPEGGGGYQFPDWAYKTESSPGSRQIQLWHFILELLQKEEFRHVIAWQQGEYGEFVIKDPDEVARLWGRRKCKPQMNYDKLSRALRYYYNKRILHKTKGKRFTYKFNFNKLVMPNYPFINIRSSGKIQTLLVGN
The conditions noted are these: protein: recombinant; tags: N-terminal GST; dsDNA, one strand shown. In a few lines: as §1

Experiment [18] deals with ETV6 (Homo sapiens, UniProt P41212 1-452). The conditions noted are these: protein: recombinant; tags: N-terminal GST; dsDNA, one strand shown. The procedure, abridged:
as §1

Chain of ELF4 (Q99607 whole entry): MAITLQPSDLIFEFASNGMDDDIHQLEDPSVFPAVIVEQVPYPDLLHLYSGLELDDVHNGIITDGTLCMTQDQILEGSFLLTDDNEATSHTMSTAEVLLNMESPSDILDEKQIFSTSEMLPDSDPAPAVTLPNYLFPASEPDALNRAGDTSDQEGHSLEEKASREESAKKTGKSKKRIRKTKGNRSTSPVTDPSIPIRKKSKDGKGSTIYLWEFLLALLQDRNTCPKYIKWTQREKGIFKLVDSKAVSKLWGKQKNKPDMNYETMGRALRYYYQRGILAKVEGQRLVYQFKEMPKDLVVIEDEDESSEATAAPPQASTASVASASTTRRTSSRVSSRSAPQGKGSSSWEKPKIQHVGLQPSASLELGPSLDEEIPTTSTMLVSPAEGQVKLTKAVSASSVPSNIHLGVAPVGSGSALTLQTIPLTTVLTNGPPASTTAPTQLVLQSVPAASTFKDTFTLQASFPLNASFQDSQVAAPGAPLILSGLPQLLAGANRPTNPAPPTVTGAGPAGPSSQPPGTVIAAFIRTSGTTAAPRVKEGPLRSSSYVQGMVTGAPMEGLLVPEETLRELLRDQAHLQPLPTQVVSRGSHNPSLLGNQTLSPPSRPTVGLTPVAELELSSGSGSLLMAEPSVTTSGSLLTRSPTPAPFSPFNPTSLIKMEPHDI
Chain of ETV6 (P41212 whole entry): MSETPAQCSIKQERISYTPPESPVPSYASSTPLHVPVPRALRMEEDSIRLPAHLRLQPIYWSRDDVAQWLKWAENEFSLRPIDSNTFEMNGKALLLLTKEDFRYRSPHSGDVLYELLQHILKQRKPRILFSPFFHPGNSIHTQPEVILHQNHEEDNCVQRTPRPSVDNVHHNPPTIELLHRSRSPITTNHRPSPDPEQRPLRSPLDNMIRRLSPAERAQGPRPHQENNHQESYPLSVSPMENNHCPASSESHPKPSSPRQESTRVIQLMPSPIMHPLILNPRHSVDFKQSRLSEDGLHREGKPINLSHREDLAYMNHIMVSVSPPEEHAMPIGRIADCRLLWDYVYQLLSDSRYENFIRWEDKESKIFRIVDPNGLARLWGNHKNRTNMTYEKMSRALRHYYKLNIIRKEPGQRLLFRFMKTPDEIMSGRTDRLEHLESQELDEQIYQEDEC
Chain of ETV1 (P50549 whole entry): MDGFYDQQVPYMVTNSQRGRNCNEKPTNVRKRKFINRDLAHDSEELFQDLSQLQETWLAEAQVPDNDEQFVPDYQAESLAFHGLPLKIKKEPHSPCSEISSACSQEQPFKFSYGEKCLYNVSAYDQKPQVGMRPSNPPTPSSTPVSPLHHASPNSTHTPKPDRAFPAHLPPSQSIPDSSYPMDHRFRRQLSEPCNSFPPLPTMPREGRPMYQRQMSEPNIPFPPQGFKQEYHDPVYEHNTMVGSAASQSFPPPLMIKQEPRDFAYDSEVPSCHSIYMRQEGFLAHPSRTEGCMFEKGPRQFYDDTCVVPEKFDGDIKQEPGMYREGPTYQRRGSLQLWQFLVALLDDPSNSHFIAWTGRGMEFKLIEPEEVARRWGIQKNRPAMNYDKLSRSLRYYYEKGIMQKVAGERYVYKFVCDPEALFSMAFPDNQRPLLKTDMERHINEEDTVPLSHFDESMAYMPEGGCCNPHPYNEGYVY
Chain of CRX (O43186 whole entry): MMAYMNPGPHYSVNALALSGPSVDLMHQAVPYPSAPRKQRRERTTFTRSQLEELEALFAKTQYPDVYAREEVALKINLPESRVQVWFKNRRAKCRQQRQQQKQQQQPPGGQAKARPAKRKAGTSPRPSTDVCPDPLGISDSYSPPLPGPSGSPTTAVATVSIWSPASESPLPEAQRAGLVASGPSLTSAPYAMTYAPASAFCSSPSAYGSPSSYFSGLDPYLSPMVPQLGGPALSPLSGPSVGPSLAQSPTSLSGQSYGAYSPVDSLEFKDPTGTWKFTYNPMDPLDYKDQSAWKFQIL
Chain of HSF1 (Q00613 whole entry): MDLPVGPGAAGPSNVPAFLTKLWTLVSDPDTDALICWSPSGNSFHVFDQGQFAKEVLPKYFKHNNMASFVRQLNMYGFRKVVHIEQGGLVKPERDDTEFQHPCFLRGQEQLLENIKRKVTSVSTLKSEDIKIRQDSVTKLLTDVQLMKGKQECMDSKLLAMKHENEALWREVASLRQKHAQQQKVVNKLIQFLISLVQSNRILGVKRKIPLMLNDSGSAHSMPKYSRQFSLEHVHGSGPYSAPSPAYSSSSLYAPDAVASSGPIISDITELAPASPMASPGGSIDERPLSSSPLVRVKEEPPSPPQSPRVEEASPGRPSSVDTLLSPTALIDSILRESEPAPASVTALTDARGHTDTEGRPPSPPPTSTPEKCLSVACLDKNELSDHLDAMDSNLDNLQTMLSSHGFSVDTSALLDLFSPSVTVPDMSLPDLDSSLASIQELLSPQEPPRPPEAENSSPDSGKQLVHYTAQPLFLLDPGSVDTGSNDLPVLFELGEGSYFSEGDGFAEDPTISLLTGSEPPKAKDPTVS
Chain of ETV5 (P41161 whole entry): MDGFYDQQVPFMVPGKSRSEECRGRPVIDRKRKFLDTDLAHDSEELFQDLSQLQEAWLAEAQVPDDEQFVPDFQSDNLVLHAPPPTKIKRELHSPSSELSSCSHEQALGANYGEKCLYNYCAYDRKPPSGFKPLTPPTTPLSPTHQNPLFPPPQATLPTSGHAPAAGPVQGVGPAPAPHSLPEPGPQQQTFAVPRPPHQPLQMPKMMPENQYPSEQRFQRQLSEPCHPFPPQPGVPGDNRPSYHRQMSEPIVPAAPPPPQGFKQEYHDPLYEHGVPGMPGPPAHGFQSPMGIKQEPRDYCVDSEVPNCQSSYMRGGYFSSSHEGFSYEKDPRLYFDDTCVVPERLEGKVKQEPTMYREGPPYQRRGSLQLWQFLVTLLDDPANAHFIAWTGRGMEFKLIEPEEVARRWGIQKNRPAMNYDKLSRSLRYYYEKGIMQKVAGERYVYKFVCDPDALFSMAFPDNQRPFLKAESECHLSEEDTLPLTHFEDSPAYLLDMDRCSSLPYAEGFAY

In the case of TCCGAT, the binding signal is 1.41 fold enrichment (6-mer frequency, TF over GST control) in experiment [1]; 1.3 fold enrichment (6-mer frequency, TF over GST control) in experiment [2]; 1.42 fold enrichment (6-mer frequency, TF over GST control) in experiment [3]; 1.25 fold enrichment (6-mer frequency, TF over GST control) in experiment [4]; 1.22 fold enrichment (6-mer frequency, TF over GST control) in [5]; 1.25 fold enrichment (6-mer frequency, TF over GST control) in [6]. Also, the binding signal in [7] is 1.15 fold enrichment (6-mer frequency, TF over GST control); in [8], 1.23 fold enrichment (6-mer frequency, TF over GST control); in [9], 1.94 fold enrichment (6-mer frequency, TF over GST control); in [10], 1.3 fold enrichment (6-mer frequency, TF over GST control); in experiment [11] it was 1.25 fold enrichment (6-mer frequency, TF over GST control); in experiment [12], 1.22 fold enrichment (6-mer frequency, TF over GST control). The binding signal in [13] was 1.28 fold enrichment (6-mer frequency, TF over GST control); in experiment [14], 1.34 fold enrichment (6-mer frequency, TF over GST control); in experiment [15], 1.27 fold enrichment (6-mer frequency, TF over GST control); in experiment [16], 1.27 fold enrichment (6-mer frequency, TF over GST control); in experiment [17] it was 1.35 fold enrichment (6-mer frequency, TF over GST control); in experiment [18], 1.39 fold enrichment (6-mer frequency, TF over GST control).
